In PubChem BioAssay (NCI):
About 83,000 compounds went through this panel and 20% of them were active in at least one assay; those are over-represented in the sample as a whole.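 Assay: single dose, 48 h. Readout: percent growth (0 = no net growth; negative = cell death). Active: <10.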 Values without a mark were called inactive. Calls of active or inactive are those of the source.

The molecules below were run on HS 578T breast (assay: NCI-60 one-dose screen, 48 h (100 = growth as untreated, 0 = no growth, -100 = all killed)). Conditions: 10 µM unless noted.

Going from `CC1(C)NCCC[C@]2(C)[C@H]3CC[C@@H]4[C@H]5[C@H](C(=O)/C=C/c6ccco6)CC[C@]5(CO)CC[C@@]4(C)[C@]3(C)CC[C@@H]12` to `O=C1/C=C/[C@@H](O)[C@@H]2C[C@@H](O)C[C@H]2/C=C/CCC[C@H](CCc2cccc3ccccc23)O1`, the growth falls from 86.8% to 39.5%.

Going from `CCCCCCNC(=O)Oc1ccc(/C(=C(\C)c2ccccc2)c2ccc(OCCCN(C)C)cc2)cc1` to `CC(c1ccccc1)C(C(=O)c1ccccc1)c1ccccc1` (stereo not drawn), the growth rises from 74% to 91.2%.

Compared with `Cc1ccc(-n2nc3c(c(C#N)c2=O)CC(c2ccccc2[N+](=O)[O-])C([N+](=O)[O-])=C3O)cc1` (stereo not drawn), `Cc1ccc(-n2c3c(c(-c4ccccc4)c2-c2ccccc2)C2=NCCN2C=N3)cc1` is higher in growth: 77.7% for the first, 94.8% for the second.

First: CN1CCN(CCNc2nccc(-c3c(-c4cccc(O)c4)nc4sccn34)n2)S1(=O)=O
Second: Cc1nc2sccn2c1-c1cn2ccsc2n1
The growth of the first is lower: 76.7% for the first, 87% for the second.

First: Cc1cc(Cl)nc(N(CCNc2ccnc3cc(Cl)ccc23)Cc2ccccn2)n1
Second: CCNc1nc2ccc(Nc3ccnc4cc(Cl)ccc34)cc2[nH]1
The growth of the first is lower: 87.3% for the first, 91.4% for the second.

First: COc1ccc(-c2cnc3c(-c4cccc5cnccc45)cnn3c2)cc1
Second: O=C1Nc2ccccc2/C1=C\c1c(-c2ccc(F)cc2)nc2ccccn12
The growth of the first is lower: 74% for the first, 91.5% for the second.

First: CCOC(=O)c1cc(C#N)n2ccc3ccccc3c12
Second: N#C/C(=C\c1cccc(C#N)c1)c1ccccc1
The growth of the first is higher: 112% for the first, 106% for the second.

Going from `N#CC(C(=O)/C(=N/NC(=O)c1ccccc1O)C(C#N)c1ccccc1)c1ccccc1` (stereo not drawn) to `O=C(Cc1ccccc1)NNc1nc(Cl)nc(N2CCN(C(c3ccccc3)c3ccccc3)CC2)n1`, the growth rises from 24.1% to 98.9%.

Compared with `Cc1nc2ccc(Cl)cn2c1-c1nnc(SCc2ccc([N+](=O)[O-])cc2)o1`, `Cc1ccc(C(=O)/C(=C/c2ccc([N+](=O)[O-])cc2)SCc2ccc(Cl)cc2)cc1` is higher in growth: 45.6% for the first, 88.2% for the second.

First: CCN(CC)CCn1c(=O)c2cc(OC)c(OC)cc2c2ccc3cc4c(cc3c21)OCO4
Second: COc1cc(NC(=O)CSc2nc3ccc(C)cc3c(=O)n2Cc2ccccc2)cc(OC)c1OC
The growth of the first is higher: 64.3% for the first, 44.9% for the second.

Going from `O=C1C=CC(=O)N1c1cccc(Cl)c1` to `CSc1nc2sc3cccc(Cl)c3n2c(=N)c1C#N`, the growth falls from 113% to 98.2%.

Compared with `O=C(/C=C/c1c(-c2ccc(Cl)cc2)nn(-c2ccccc2)c1C(F)(F)F)c1ccc(Cl)cc1`, `CN1[C@@H]2CC[C@H]1/C(=C\c1ccccc1)C(=O)/C2=C/c1ccccc1` is lower in growth: 92.2% for the first, 33.7% for the second.

Compared with `COc1cc(C2C3=C(COC3=O)N(CCO)c3cc4c(cc32)CCC4)cc(OC)c1OC` (stereo not drawn), `COc1cc(CC(=O)n2ncc3ccc(N)cc32)cc(OC)c1OC` is higher in growth: 14.5% for the first, 103% for the second.

Compared with `COc1cc(-c2cc(-c3ccc(N(C)C)cc3)nc(N3CCOCC3)c2C#N)cc(OC)c1OC`, `COc1cc2c(cc1OC)C(=O)/C(=C/c1cc(C)c(O)c(C)c1)S2` is lower in growth: 77.9% for the first, 36.8% for the second.

First: C=CCn1c(-c2ccc(-c3nc4ccc(C)cc4[nH]3)cc2)n[nH]c1=S
Second: Cc1c2cc[nH]c(=O)c2c(C)c2c1[nH]c1cc(OCCN3CCN(C)CC3)ccc12
The growth of the first is higher: 102% for the first, 15.1% for the second.

`Cc1cc2c(c(C)c1Cl)C(=O)/C(=C/c1ccc(O)c(O)c1)O2` gave a growth of 94%.

`CC(C)(C)[Si](C)(C)OC1[C@@H](O[Si](C)(C)C(C)(C)C)[C@@H](CNC(=O)NC(=O)CCl)O[C@H]1n1cnc2c(NC(=O)Nc3ccccc3)ncnc21` (stereo partly drawn) was tested, and the growth was -4.28% (active).

In the case of `C#Cc1cccc(NC(=O)Nc2cccc(NC(=O)CCl)c2)c1`, the growth is reported as 29.6% [8.25 µM].

Each molecule was assayed on NCI/ADR-RES ovarian in the same assay as above. Conditions: 10 µM unless noted.

Compared with `CC1(C)NCCC[C@]2(C)[C@H]3CC[C@@H]4[C@H]5[C@H](C(=O)/C=C/c6ccco6)CC[C@]5(CO)CC[C@@]4(C)[C@]3(C)CC[C@@H]12`, `CC(C)(C)[Si](C)(C)OC1[C@@H](O[Si](C)(C)C(C)(C)C)[C@@H](CNC(=O)NC(=O)CCl)O[C@H]1n1cnc2c(NC(=O)Nc3ccccc3)ncnc21` (stereo partly drawn) is lower in growth: 95.2% for the first, 20.3% for the second.

Compared with `CCCCCCNC(=O)Oc1ccc(/C(=C(\C)c2ccccc2)c2ccc(OCCCN(C)C)cc2)cc1`, `NS(=O)(=O)c1ccc(CCn2c(SCC(=O)c3ccc(Cl)cc3)nc3ccccc3c2=O)cc1` is higher in growth: 81% for the first, 98.6% for the second.

First: CN1CCN(CCNc2nccc(-c3c(-c4cccc(O)c4)nc4sccn34)n2)S1(=O)=O
Second: Cc1nc2sccn2c1-c1cn2ccsc2n1
The growth of the first is higher: 101% for the first, 98% for the second.

Compared with `NC(=NCCCOc1ccc(F)cc1)Nc1ccc(Cl)cc1`, `Cc1ccc(C(=O)/C(=C/c2ccc([N+](=O)[O-])cc2)SCc2ccc(Cl)cc2)cc1` is lower in growth: 77.3% for the first, 72% for the second.

Going from `Cc1cc(Cl)nc(N(CCNc2ccnc3cc(Cl)ccc23)Cc2ccccn2)n1` to `CCNc1nc2ccc(Nc3ccnc4cc(Cl)ccc34)cc2[nH]1`, the growth rises from 47.5% to 95.8%.

Compared with `COc1ccc(-c2cnc3c(-c4cccc5cnccc45)cnn3c2)cc1`, `O=C1Nc2ccccc2/C1=C\c1c(-c2ccc(F)cc2)nc2ccccn12` is lower in growth: 56.3% for the first, 35.4% for the second.

Going from `CCOC(=O)c1cc(C#N)n2ccc3ccccc3c12` to `N#C/C(=C\c1cccc(C#N)c1)c1ccccc1`, the growth falls from 102% to 101%.

Compared with `N#CC(C(=O)/C(=N/NC(=O)c1ccccc1O)C(C#N)c1ccccc1)c1ccccc1` (stereo not drawn), `CC(c1ccccc1)C(C(=O)c1ccccc1)c1ccccc1` (stereo not drawn) is higher in growth: 44.5% for the first, 80.3% for the second.

Compared with `Cc1nc2ccc(Cl)cn2c1-c1nnc(SCc2ccc([N+](=O)[O-])cc2)o1`, `C=CCn1c(-c2ccc(-c3nc4ccc(C)cc4[nH]3)cc2)n[nH]c1=S` is higher in growth: 36.1% for the first, 108% for the second.

Going from `CCN(CC)CCn1c(=O)c2cc(OC)c(OC)cc2c2ccc3cc4c(cc3c21)OCO4` to `COc1cc(NC(=O)CSc2nc3ccc(C)cc3c(=O)n2Cc2ccccc2)cc(OC)c1OC`, the growth rises from 29.9% to 66.3%.

Going from `COc1ccc2nc(-c3ccc(-c4noc(-c5cc(OC)c(OC)c(OC)c5)n4)cc3)[nH]c2c1` to `COc1cc(CC(=O)n2ncc3ccc(N)cc32)cc(OC)c1OC`, the growth rises from 45.3% to 90.1%.

First: O=C1C=CC(=O)N1c1cccc(Cl)c1
Second: O=C(O)c1ccc2c(c1)C(=O)N(Cc1ccccc1)C2=O
The growth of the first is higher: 98.3% for the first, 98% for the second.

Compared with `O=C(Cc1ccccc1)NNc1nc(Cl)nc(N2CCN(C(c3ccccc3)c3ccccc3)CC2)n1`, `Cc1ccc(-n2c3c(c(-c4ccccc4)c2-c2ccccc2)C2=NCCN2C=N3)cc1` is lower in growth: 102% for the first, 100% for the second.

Compared with `O=C(/C=C/c1c(-c2ccc(Cl)cc2)nn(-c2ccccc2)c1C(F)(F)F)c1ccc(Cl)cc1`, `CN1[C@@H]2CC[C@H]1/C(=C\c1ccccc1)C(=O)/C2=C/c1ccccc1` is lower in growth: 97.4% for the first, 10.7% for the second.

Compared with `Cc1cc2c(c(C)c1Cl)C(=O)/C(=C/c1ccc(O)c(O)c1)O2`, `COc1cc2c(cc1OC)C(=O)/C(=C/c1cc(C)c(O)c(C)c1)S2` is lower in growth: 104% for the first, 15.3% for the second.

First: CSc1nc2sc3cccc(Cl)c3n2c(=N)c1C#N
Second: Cc1c2cc[nH]c(=O)c2c(C)c2c1[nH]c1cc(OCCN3CCN(C)CC3)ccc12
The growth of the first is higher: 103% for the first, 23.2% for the second.

In the case of `C#Cc1cccc(NC(=O)Nc2cccc(NC(=O)CCl)c2)c1`, the growth is reported as -15.1% [8.25 µM] (active).
For `COc1cc(-c2cc(-c3ccc(N(C)C)cc3)nc(N3CCOCC3)c2C#N)cc(OC)c1OC`, the growth was 4.22% (active).
With `O=C1/C=C/[C@@H](O)[C@@H]2C[C@@H](O)C[C@H]2/C=C/CCC[C@H](CCc2cccc3ccccc23)O1` the growth was 2.01% (active).
